Most compounds without a hit are left out; they make up all but 9.3% or so of the library.
M1 antagonist = blocks the rat M1 muscarinic receptor response to acetylcholine. P08482. actives 3.4% (n = 64,000). B-score at 10 µM. CHO-M1 cells, Fluo-4 calcium, ACh EC80 antagonist mode; stronger effect = lower value;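 active = calcium fluorescence response, raw or row-and-column corrected B-score, differing from the plate sample mean either way at a set confidence level, mostly lower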
Target sequence (P08482 whole entry, looked up): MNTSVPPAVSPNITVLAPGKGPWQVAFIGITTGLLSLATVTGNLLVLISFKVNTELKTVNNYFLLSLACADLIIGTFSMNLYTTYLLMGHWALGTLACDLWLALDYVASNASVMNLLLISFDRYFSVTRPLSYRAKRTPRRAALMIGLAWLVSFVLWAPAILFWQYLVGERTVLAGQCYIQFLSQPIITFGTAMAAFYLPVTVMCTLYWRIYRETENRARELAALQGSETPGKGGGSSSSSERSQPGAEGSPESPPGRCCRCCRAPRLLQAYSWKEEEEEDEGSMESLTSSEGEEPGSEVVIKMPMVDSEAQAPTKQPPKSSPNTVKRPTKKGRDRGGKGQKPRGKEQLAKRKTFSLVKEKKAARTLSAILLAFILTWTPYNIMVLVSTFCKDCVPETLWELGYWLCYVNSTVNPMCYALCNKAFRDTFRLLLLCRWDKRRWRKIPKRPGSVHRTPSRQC
mHtt clearance = mutant huntingtin protein clearance. inhibition, % at 1.5 µM. actives 0.42% (n = 47,000). HeLa Exon1htt(103Q)mCFP, aggregate imaging; zero = plate's median compound well;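 active = inhibition of aggregate fluorescence above about 70%, also judged a hit by eye on the cell image, limit read from the data, passing the limit was not always enough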;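 note: cells exposed to compound for three days before fixation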
NADH coupling = inhibitors of enzymes used to reach an NAD/NADH endpoint | coupled PK/LDH NADH assays, four targets | IC50, µM (series often up to 10 µM) | actives 0.02% (n = 65,000) | AID 774;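 active = single-dose screening hits from any of four coupled enzyme assays that gave an IC50 when retested across doses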;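 note: the DPM-DC format reads NADH fluorescence rather than 340 nm absorbance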
Fluor 339 460 = intrinsic fluorescence of library compounds, ex339/em460 – biochemical, MLSMR library, data from DPM-DC assay, artefact control, profiling panel. fluorescence fold increase at 10 µM. actives 5.5% (n = 65,000). AID 709. compound autofluorescence, ex339/em460 nm, NADH buffer; stronger effect = higher value; 1 = no-compound wells, NADH background;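 active = at 10 µM, mean starting fluorescence two-fold or more over control wells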;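 note: signal is the first read of a kinetic run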
M1 agonist = M1 muscarinic receptor agonism; B-score at 10 µM; actives 3% (n = 64,000); CHO-M1 cells, Fluo-4 calcium fluorescence, agonist mode; stronger effect = higher value;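 active = fluorescence rise, raw or as B-score row- and column-corrected plate score, outside the 99.7% band of its plate's samples, either direction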
Abs 340nm = compound absorbs light at 340 nm. AID 708. compound absorbance at 340 nm, fold over control. fold change at 10 µM. 65,000 tested, under 10 active;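 active = at 10 µM dose, initial 340 nm absorbance at least 2 fold that of control wells; inactive = change under 2 fold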;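 note: initial absorbance extrapolated from kinetic A340 decline of NADH oxidation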
A number is an active result; – = inactive; · = no result shown.

SMILES	M1 antagonist	mHtt clearance	NADH coupling	Fluor 339 460	M1 agonist	Abs 340nm
Cc1ccc2nsnc2c1S(=O)(=O)NCCc1c(C)[nH]c2ccc(F)cc12	·	–	·	·	·	·
COc1cc(NC(=O)c2ccc(C)cc2)c(OC)cc1NC(=O)CN1CCCCC1	·	–	·	·	·	·
Cc1ccccc1C(=O)Nc1ccc(-c2nc3ccc(C(=O)c4ccccc4)cc3[nH]2)cc1	·	–	·	·	·	·
Cc1sc2nc3c4ccccc4c(NCc4ccco4)nn3c(=O)c2c1C	–	–	–	4.74	–	–
O=C(NCCCN1CCN(c2cccc(Cl)c2)CC1)c1ccc(N2CCCC2=O)cc1	–	·	–	–	–	–
Cc1ccc(SCCNS(=O)(=O)c2ccc3c(c2)OCCO3)cc1	–	–	–	–	–	–
Cc1ccc(OCC(=O)N2CCC(N3CCCCCC3)CC2)cc1	–	–	–	–	–	–
Brc1ccc(-c2nc3ccccc3s2)s1	–	–	–	2.23	–	–
COc1ccc(-n2nc3cc(C)c(NC(=O)CC(C)C)cc3n2)cc1	–	·	–	2.1	–	–
O=C(Nc1nccs1)c1cc2c(s1)-c1ccccc1OC2	·	–	·	·	·	·
Cc1nn2c(N3CCN(C(=O)c4ccco4)CC3)cc(C(C)(C)C)nc2c1-c1ccccc1	–	–	–	2.64	–	–
CCn1c(-c2ccc3[nH]c(C)c(C)c3c2)n[nH]c1=S	–	·	–	–	–	–
COC(=O)c1[nH]c2ccc(C)cc2c1NC(=O)CN1CCN(c2ccc(F)cc2)CC1	–	·	–	2.23	–	–
CC(=O)NS(=O)(=O)c1ccc(NC(=O)c2ccc(Br)o2)cc1	·	–	·	·	·	·
CC1CCN(C(c2cc3cc4c(cc3[nH]c2=O)OCO4)c2nnnn2CC2CCCO2)CC1 (configuration not stated)	–	–	–	3.8	–	–
O=C(Nc1cnc2ccccc2c1)c1ccncc1	–	·	–	–	–	–
CCOc1ccc(OCC)c(NC(=O)CCn2cccc2)c1	–	–	–	–	–	–
CC(C)OC(=O)CCCCCN1C(=O)CSC1=S	–	·	–	–	–	–
Cc1cc2n(n1)C(c1ccc3c(c1)OCO3)Nc1c(C)cccc1-2 (configuration not stated)	–	·	–	2.21	–	–
CC(=O)NCCn1c(SCc2cc(=O)n3cc(Cl)ccc3n2)nc2ccccc2c1=O	–	–	–	2.13	–	–
O=C(CCn1cnc2ccccc2c1=O)Nc1ccc(S(=O)(=O)N2CCCC2)cc1	–	–	–	–	–	–
COc1cc(NC(=O)c2cc3ccccc3o2)c(OC)cc1Cl	–	–	–	2.22	–	–
COc1ccc2cc(C(=O)NCc3ccco3)c(=O)oc2c1	–	–	–	3.28	–	–
Cc1ccc(N(CC(=O)NC2CCCC2)C(=O)c2c(C)noc2C)cc1C	·	–	·	·	·	·
CCCCn1c(NC(=O)CC)c(C#N)c2nc3ccccc3nc21	–	–	–	2.96	–	–
SMILES	M1 antagonist	mHtt clearance	NADH coupling	Fluor 339 460	M1 agonist	Abs 340nm
Cc1noc2nc(-c3cccs3)cc(-c3nnc4n3CCCCC4)c12	–	·	–	2.07	–	–
Cc1sc2ncnc(OCC(=O)NCc3cccs3)c2c1C	–	–	–	–	–	–
CC(C)n1c(=NC(=O)c2ccco2)c(C#N)cc2c(=O)n3ccccc3cc21	–	·	–	2.9	–	–
CCOC(=O)N1CCN(c2c(-c3ccccc3)c3cc(Cl)ccc3[nH]c2=O)CC1	–	·	–	2.48	–	–
CCOC(=O)c1cnc(-n2nc(C)cc2C)nc1NC1CCCCC1	–	·	–	2.05	–	–
CC(=O)N1CCN(S(=O)(=O)c2ccc(S(=O)(=O)NCC(C)C)cc2)CC1	–	·	–	–	–	–
c1csc(-c2nnc3ccccn23)c1	–	·	–	–	–	–
N=c1c(S(=O)(=O)c2ccccc2)cc2c(=O)n3ccccc3nc2n1CCN1CCOCC1	–	·	–	3.66	–	–
CCN(CC)C(=O)Cn1nc(-c2ccccc2O)nc1SCC(=O)Nc1ccc(OC)cc1	–	·	–	–	–	–
COCCNC(=O)c1c(N)n(/N=C/c2cccs2)c2nc3ccccc3nc12	–	·	–	2.48	–	–
